Data on 35 compounds can be found in PubChem BioAssay (NCATS).

Results filed as inconclusive are left out. Entries that show only a call come without a potency. Activity calls are given as the source filed them. Calls come from the whole dose curve; as a rule, active = well fitted inhibition curve with a large enough effect; inconclusive = small, poorly fitted or top-dose-only effect; inactive = flat fitted curve, though single readings scatter.
Potency is the fitted concentration of half-maximal effect.

One experiment has as its system MKL-1. Kind of experiment: qHTS assay to identify novel small-molecules to repurpose for Merkel cell carcinoma treatment (AID 1296009). Note: nearly all actives have a fitted effect of over 60% in size. Particulars: MCC and control cell lines, CellTiter-Glo viability, 72 h; series mostly up to 46 µM. The gist of the method:
(§1)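 Cell viability measured by CellTiter-Glo following 72 hr compound treatment at 37 degree celsius, with NPC and MIPE libraries tested in 8- and 11-point concentration series.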
As for `CN(C)c1ccc(C(=O)NCCCCCCC(=O)NO)cc1`, the Potency is 1.66 µM (active). With `Cc1cnc(Nc2ccc(CN3CCOCC3)cc2)nc1Nc1cccc(S(=O)(=O)NC(C)(C)C)c1`, the Potency was 11.8 µM (active).

On to `O=C(CN1C(=O)C2(CCCC2)NC[C@H]1c1cc(F)cc(F)c1)Nc1ccc2c(c1)C[C@@]1(C2)C(=O)Nc2ncccc21`, for which the Potency entry is “inactive”. For `COC[C@H](NC(=O)c1cnc(C)s1)C(=O)N[C@@H](COC)C(=O)N[C@@H](Cc1ccccc1)C(=O)[C@@]1(C)CO1`, the Potency was 0.418 µM (active). As for `CCOC(=O)N1CCN([N+]([O-])=NOc2ccc([N+](=O)[O-])cc2C#N)CC1`, the Potency is 1.66 µM (active). For the compound `c1cc(N[C@@H]2CCNC2)nc(-c2cnc3ccc(-c4cn[nH]c4)cn23)c1`, the Potency was 8.33 µM (active).

Consider `O=c1ccn([C@@H]2O[C@H](CO)[C@H](O)[C@@H]2F)c(=O)[nH]1`, for which the Potency entry is “inactive”. The same measure, in the same setting: with `N#Cc1cc(NC(=O)Nc2nnc(-c3ccncc3)s2)ccc1-c1cn[nH]c1` the entry was “inactive”; with `COc1cc(C)c(Sc2cnc(NC(=O)c3ccc(CNC(C)C(C)(C)C)cc3)s2)cc1C(=O)N1CCN(C(C)=O)CC1` (centres undefined), 20.9 µM (active). In the case of `C=C1C[C@@]2(O)O[C@@]3(C[C@H]2C(C)C)[C@H](C)CC[C@H]13`, the Potency result was “inactive”. On the same count and under the same terms, as for `CCCNC(=O)[C@H]1O[C@H]1C(=O)N[C@H](C(=O)N1CCC[C@@H]1C(=O)OC)C(C)CC` (some centres undefined), the figure is 5.26 µM (active). For `CCOC(=O)C=C[C@H](C[C@@H]1CCNC1=O)NC(=O)[C@@H](CC(=O)[C@@H](NC(=O)c1cc(C)on1)C(C)C)Cc1ccc(F)cc1`, the Potency entry was “inactive”. Consider `NC[C@H]1O[C@H](O[C@H]2[C@@H](O)[C@@H](O[C@H]3O[C@H](CO)[C@@H](O)[C@H](N)[C@@H]3O)[C@H](N)C[C@@H]2N)[C@H](N)C[C@H]1O`, for which the Potency result was “inactive”. With `C=CCNc1c(O)cc2c(O)c1C[C@@H](C)C[C@H](OC)[C@@H](O)[C@@H](C)C=C(C)[C@H](OC(N)=O)[C@@H](OC)C=CC=C(C)C(=O)N2`, the Potency was 11.8 µM (active). On the same count and under the same terms, with `CC(C=CC(=O)NO)=C[C@@H](C)C(=O)c1ccc(N(C)C)cc1` the figure was 1.66 µM (active); with `O=C(C=CC#Cc1cccc(NS(=O)(=O)c2ccccc2)c1)NO`, 3.72 µM (active); with `c1coc(CNc2ncnc3nc[nH]c23)c1`, “inactive”.

As for `Cc1cc(O)c2c(c1)C(=O)c1cccc(O)c1C2=O`, the Potency entry was “inactive”. As to `CS(=O)(=O)N1CCc2c(-c3cnc(N)nc3)nc(N3CCOCC3)nc21`, the Potency entry is “inactive”.

In the case of `O=C(NCc1ccccc1)[C@H](Cc1ccccc1)NC(=O)[C@@H]1O[C@@H]1C(=O)NCCc1ccc(O)cc1`, the Potency entry was “inactive”. Still for that read-out and setting: as for `O=C(CCCCCCC(=O)Nc1cccnc1)NO`, the figure is 7.43 µM (active); as for `CCOc1cc2ncc(C#N)c(Nc3ccc(OCc4ccccn4)c(Cl)c3)c2cc1NC(=O)C=CCN(C)C`, “inactive”. As to `O=S(=O)(O)CCSSCCS(=O)(=O)O`, the Potency result was “inactive”. On to `C=CC(=O)Nc1ccc2ncnc(Nc3ccc(OCc4cccc(F)c4)c(Cl)c3)c2c1`, for which the Potency is 0.118 µM (active).

`COc1cccc2c1C(=O)c1c(O)c3c(c(O)c1C2=O)C[C@@](O)(C(=O)CO)C[C@@H]3O[C@H]1C[C@H](N)[C@@H](O)[C@H](C)O1`: the Potency was 0.166 µM (active). As to `CC(C)(C)[N+]([O-])=Cc1ccc(S(=O)(=O)O)cc1S(=O)(=O)O`, the Potency entry is “inactive”.

With `C[C@@H](Cc1cc2c(c(C(N)=O)c1)N(CCCO)CC2)NCCOc1ccccc1OCC(F)(F)F`, the Potency entry is “inactive”.

A further experiment deals with MKL-2. The description is as above. Particulars: MCC and control cell lines, CellTiter-Glo viability, 72 h; series mostly up to 46 µM. The gist of the method: as §1
Consider `CN(C)c1ccc(C(=O)NCCCCCCC(=O)NO)cc1`, for which the Potency is 0.743 µM (active).

For the compound `O=C(CN1C(=O)C2(CCCC2)NC[C@H]1c1cc(F)cc(F)c1)Nc1ccc2c(c1)C[C@@]1(C2)C(=O)Nc2ncccc21`, the Potency entry is “inactive”.

In the case of `CC(C=CC1=C(C)CCCC1(C)C)=CC=CC(C)=CC(=O)Nc1ccc(O)cc1`, the Potency is 30.3 µM (active). Same read-out and setting: with `O=C1NC(=O)[C@@H](c2cn3c4c(cccc24)CCC3)[C@H]1c1c[nH]c2ccccc12` the figure was 23.5 µM (active); with `CCOC(=O)N1CCN([N+]([O-])=NOc2ccc([N+](=O)[O-])cc2C#N)CC1`, 1.18 µM (active). In the case of `c1cc(N[C@@H]2CCNC2)nc(-c2cnc3ccc(-c4cn[nH]c4)cn23)c1`, the Potency is 7.43 µM (active).

Regarding `O=c1ccn([C@@H]2O[C@H](CO)[C@H](O)[C@@H]2F)c(=O)[nH]1`, the Potency entry was “inactive”. Turning to `COc1cc(CCc2cc(NC(=O)c3ccc(N4C[C@@H](C)N[C@@H](C)C4)cc3)n[nH]2)cc(OC)c1`, the Potency result was “inactive”. As to `N#Cc1cc(NC(=O)Nc2nnc(-c3ccncc3)s2)ccc1-c1cn[nH]c1`, the Potency result is “inactive”. The same measure, in the same setting: as for `CC(C)NC[C@@H](C(=O)N1CCN(c2ncnc3c2[C@H](C)C[C@H]3O)CC1)c1ccc(Cl)cc1`, the figure is 1.66 µM (active); as for `C=C1C[C@@]2(O)O[C@@]3(C[C@H]2C(C)C)[C@H](C)CC[C@H]13`, “inactive”.

Regarding `CCCNC(=O)[C@H]1O[C@H]1C(=O)N[C@H](C(=O)N1CCC[C@@H]1C(=O)OC)C(C)CC` (some centres undefined), the Potency is 3.32 µM (active).

For the compound `CCOC(=O)C=C[C@H](C[C@@H]1CCNC1=O)NC(=O)[C@@H](CC(=O)[C@@H](NC(=O)c1cc(C)on1)C(C)C)Cc1ccc(F)cc1`, the Potency result is “inactive”.

Regarding `NC[C@H]1O[C@H](O[C@H]2[C@@H](O)[C@@H](O[C@H]3O[C@H](CO)[C@@H](O)[C@H](N)[C@@H]3O)[C@H](N)C[C@@H]2N)[C@H](N)C[C@H]1O`, the Potency result was “inactive”. Regarding `C[C@]12CC[C@@H]3c4ccc(O)cc4CC[C@H]3[C@H]1CC[C@H]2O`, the Potency result is “inactive”.

Regarding `CC(C=CC(=O)NO)=C[C@@H](C)C(=O)c1ccc(N(C)C)cc1`, the Potency was 0.166 µM (active). On the same count and under the same terms, as for `O=C(C=CC#Cc1cccc(NS(=O)(=O)c2ccccc2)c1)NO`, the figure is 1.32 µM (active).

As to `c1coc(CNc2ncnc3nc[nH]c23)c1`, the Potency result was “inactive”. In the case of `CCC(C=C[C@@H]1OC(=O)C=C[C@H]1C)=C[C@H](C)CC=CC(C)=C[C@@H](C)C(=O)[C@@H](C)[C@H](O)[C@@H](C)CC(C)=CC(=O)O`, the Potency was 0.0049 µM (active).

Take `Cc1cc(O)c2c(c1)C(=O)c1cccc(O)c1C2=O`: the Potency result was “inactive”.

As for `CS(=O)(=O)N1CCc2c(-c3cnc(N)nc3)nc(N3CCOCC3)nc21`, the Potency result is “inactive”. The same measure, in the same setting: with `CCOC(=O)C1=C(C)NC(=S)NC1c1cccc(O)c1` (centres undefined) the entry was “inactive”; with `O=C(CCCCCCC(=O)Nc1cccnc1)NO`, 1.87 µM (active). Take `O=S(=O)(O)CCSSCCS(=O)(=O)O`: the Potency entry is “inactive”. `COc1ccc2c(c1OC)C(=O)OC2[C@H]1c2c(cc3c(c2OC)OCO3)CCN1C` (some centres undefined): the Potency result was “inactive”. Regarding `CC(C)(C)[N+]([O-])=Cc1ccc(S(=O)(=O)O)cc1S(=O)(=O)O`, the Potency result is “inactive”. With `C[C@@H](Cc1cc2c(c(C(N)=O)c1)N(CCCO)CC2)NCCOc1ccccc1OCC(F)(F)F`, the Potency result is “inactive”.
